# Source: PMC7862700, “An all-to-all approach to the identification of sequence-specific readers for epigenetic DNA modifications on cytosine”
# Legend:
# Assay in all cases: DAPPL (digital affinity profiling via proximity ligation, sequencing); 10 mM Tris-HCl pH 7.5, 50 mM NaCl, 1 mM DTT, 4% glycerol, room temperature, 30 min; GST-TFs on glutathione beads, 16-mer random dsDNA library, 0.1% formaldehyde crosslink after washing; high values mean tight binding
# FEV = molecular target: T1, FEV (Homo sapiens, UniProt Q99581 1-238); details: protein: recombinant; tags: N-terminal GST; dsDNA, one strand shown
# T1 sequence: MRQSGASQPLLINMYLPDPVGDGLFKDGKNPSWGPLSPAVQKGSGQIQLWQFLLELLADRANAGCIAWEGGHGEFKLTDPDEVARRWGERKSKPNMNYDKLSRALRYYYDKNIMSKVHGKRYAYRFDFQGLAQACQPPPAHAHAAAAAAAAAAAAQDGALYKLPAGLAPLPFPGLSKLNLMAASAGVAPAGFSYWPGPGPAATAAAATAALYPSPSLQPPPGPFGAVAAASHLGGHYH
# In short: (§1)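 Yeast served to express human transcription factors as GST fusions, which were then captured on glutathione beads and labelled with DNA barcodes. Pooled with a tag-only sample, they were incubated with 200 nmole of a 16-mer random double-stranded DNA library for 30 min at room temperature in Tris/NaCl/DTT/glycerol buffer, washed, crosslinked with 0.1% formaldehyde, ligated by proximity, amplified by PCR and sequenced. Dividing each hexamer's read frequency for a factor by its frequency for the tag-only sample gives the binding signal.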
# ETV5 = ETV5 (Homo sapiens, UniProt P41161 1-510); details: protein: recombinant; tags: N-terminal GST; dsDNA, one strand shown
# Chain of ETV5 (P41161 whole entry): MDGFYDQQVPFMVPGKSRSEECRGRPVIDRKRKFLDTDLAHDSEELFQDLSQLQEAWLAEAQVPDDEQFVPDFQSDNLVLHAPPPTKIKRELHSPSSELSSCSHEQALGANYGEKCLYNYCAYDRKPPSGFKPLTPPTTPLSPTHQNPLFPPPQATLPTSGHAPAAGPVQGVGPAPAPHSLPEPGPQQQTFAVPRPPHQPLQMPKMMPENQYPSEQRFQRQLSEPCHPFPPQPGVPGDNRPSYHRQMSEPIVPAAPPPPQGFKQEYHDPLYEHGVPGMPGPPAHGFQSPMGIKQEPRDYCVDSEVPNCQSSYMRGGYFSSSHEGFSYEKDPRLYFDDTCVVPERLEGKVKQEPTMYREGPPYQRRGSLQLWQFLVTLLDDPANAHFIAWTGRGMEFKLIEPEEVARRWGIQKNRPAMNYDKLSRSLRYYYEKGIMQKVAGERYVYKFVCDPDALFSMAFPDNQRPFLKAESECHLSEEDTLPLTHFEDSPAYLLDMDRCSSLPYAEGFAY
# In short: as §1
# HSF1 = HSF1 (Homo sapiens, UniProt Q00613 1-529); details: protein: recombinant; tags: N-terminal GST; chain copies: 3; dsDNA, one strand shown
# Chain of HSF1 (Q00613 whole entry): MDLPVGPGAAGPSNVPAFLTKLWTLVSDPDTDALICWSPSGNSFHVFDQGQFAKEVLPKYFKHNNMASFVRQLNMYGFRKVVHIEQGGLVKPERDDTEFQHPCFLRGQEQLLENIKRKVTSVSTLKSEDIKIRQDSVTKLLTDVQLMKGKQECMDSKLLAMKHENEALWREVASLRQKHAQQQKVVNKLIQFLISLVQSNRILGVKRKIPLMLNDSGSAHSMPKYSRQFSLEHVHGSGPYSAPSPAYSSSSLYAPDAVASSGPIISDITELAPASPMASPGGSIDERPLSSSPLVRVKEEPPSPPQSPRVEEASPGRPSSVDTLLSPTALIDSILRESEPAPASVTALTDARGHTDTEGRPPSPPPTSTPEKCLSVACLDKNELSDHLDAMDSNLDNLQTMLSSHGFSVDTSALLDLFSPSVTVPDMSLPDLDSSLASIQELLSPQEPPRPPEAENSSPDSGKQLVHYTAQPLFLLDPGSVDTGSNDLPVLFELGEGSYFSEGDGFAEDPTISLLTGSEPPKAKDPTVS
# In short: as §1
# SPIC = molecular target: T2, SPIC (Homo sapiens, UniProt Q8N5J4 1-248); details: protein: recombinant; tags: N-terminal GST; dsDNA, one strand shown
# T2 sequence: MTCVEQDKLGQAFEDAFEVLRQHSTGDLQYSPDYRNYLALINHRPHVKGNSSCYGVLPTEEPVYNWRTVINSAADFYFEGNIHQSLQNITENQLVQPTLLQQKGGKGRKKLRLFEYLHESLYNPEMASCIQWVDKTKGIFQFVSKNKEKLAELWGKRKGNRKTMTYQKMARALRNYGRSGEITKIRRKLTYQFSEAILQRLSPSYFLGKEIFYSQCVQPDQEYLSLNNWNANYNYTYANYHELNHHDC
# In short: as §1
# ELF4 = ELF4 (Homo sapiens, UniProt Q99607 1-663); details: protein: recombinant; tags: N-terminal GST; dsDNA, one strand shown
# Chain of ELF4 (Q99607 whole entry): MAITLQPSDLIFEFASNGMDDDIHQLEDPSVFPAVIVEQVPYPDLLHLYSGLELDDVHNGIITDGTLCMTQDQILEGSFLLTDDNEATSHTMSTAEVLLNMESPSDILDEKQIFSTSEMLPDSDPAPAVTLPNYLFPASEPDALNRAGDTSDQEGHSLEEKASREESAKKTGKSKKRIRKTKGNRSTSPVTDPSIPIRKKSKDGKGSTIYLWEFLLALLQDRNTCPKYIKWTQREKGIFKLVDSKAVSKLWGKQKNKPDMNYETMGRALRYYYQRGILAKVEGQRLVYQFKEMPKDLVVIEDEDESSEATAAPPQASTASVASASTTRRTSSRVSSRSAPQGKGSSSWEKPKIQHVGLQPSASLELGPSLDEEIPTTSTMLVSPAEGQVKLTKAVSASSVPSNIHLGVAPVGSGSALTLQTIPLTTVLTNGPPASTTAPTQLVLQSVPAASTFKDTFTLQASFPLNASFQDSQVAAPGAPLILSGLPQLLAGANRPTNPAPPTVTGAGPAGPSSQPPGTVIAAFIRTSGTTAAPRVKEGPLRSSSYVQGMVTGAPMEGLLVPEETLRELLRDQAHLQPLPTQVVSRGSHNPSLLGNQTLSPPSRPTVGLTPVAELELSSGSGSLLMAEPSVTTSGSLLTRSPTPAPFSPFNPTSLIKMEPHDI
# In short: as §1
# ELK4 = molecular target: T3, ELK4 (Homo sapiens, UniProt P28324-2 1-405); details: protein: recombinant; tags: N-terminal GST; dsDNA, one strand shown
# T3 sequence: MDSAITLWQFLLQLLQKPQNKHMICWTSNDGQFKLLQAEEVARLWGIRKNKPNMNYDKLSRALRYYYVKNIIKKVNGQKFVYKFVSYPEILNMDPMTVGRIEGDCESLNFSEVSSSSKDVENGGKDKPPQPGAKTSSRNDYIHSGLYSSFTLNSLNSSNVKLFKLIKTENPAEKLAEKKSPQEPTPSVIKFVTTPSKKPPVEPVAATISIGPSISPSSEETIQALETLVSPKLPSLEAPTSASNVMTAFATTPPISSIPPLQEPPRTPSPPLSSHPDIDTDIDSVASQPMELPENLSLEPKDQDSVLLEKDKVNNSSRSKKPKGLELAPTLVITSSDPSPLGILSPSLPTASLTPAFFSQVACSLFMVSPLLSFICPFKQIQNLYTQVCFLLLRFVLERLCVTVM
# In short: as §1
# ETV2 = molecular target: T4, ETV2 (Homo sapiens, UniProt O00321 1-342); details: protein: recombinant; tags: N-terminal GST; dsDNA, one strand shown
# T4 sequence: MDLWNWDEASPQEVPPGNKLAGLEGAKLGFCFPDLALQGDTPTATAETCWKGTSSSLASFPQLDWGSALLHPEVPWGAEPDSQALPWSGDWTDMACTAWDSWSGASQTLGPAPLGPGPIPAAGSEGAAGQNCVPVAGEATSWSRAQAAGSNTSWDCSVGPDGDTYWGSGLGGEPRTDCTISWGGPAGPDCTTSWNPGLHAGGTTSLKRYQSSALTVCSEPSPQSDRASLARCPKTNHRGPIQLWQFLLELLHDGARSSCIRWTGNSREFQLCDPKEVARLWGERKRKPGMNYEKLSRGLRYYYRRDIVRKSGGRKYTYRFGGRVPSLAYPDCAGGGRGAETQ
# In short: as §1
# ELF3 = molecular target: T5, ELF3 (Homo sapiens, UniProt P78545 1-371); details: protein: recombinant; tags: N-terminal GST; dsDNA, one strand shown
# T5 sequence: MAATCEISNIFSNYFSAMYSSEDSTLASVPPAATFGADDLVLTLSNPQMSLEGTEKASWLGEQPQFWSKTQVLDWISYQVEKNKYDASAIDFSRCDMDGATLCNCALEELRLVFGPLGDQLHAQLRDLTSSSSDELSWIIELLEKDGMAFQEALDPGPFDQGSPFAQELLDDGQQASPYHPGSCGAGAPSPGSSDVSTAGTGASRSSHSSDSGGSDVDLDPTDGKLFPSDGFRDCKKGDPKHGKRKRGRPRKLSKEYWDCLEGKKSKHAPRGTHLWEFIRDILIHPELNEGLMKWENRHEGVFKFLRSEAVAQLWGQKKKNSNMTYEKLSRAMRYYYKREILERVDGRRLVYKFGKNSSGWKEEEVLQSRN
# In short: as §1
# ETV1 = ETV1 (Homo sapiens, UniProt P50549 1-477); details: protein: recombinant; tags: N-terminal GST; dsDNA, one strand shown
# Chain of ETV1 (P50549 whole entry): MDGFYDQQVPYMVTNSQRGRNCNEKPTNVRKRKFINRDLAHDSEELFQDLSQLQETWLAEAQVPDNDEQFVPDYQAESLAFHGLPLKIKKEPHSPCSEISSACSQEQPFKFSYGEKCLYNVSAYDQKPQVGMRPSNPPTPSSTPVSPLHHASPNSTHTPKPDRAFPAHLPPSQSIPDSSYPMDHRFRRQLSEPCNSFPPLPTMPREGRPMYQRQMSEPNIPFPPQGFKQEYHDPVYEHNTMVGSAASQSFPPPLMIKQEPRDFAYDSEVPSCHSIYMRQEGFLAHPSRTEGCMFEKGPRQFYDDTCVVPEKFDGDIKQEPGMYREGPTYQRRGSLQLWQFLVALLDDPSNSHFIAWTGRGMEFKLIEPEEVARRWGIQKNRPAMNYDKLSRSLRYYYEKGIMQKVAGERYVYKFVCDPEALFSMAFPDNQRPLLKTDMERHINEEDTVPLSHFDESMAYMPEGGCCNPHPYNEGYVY
# In short: as §1
# ERF = molecular target: T6, ERF (Homo sapiens, UniProt P50548 1-548); details: protein: recombinant; tags: N-terminal GST; dsDNA, one strand shown
# T6 sequence: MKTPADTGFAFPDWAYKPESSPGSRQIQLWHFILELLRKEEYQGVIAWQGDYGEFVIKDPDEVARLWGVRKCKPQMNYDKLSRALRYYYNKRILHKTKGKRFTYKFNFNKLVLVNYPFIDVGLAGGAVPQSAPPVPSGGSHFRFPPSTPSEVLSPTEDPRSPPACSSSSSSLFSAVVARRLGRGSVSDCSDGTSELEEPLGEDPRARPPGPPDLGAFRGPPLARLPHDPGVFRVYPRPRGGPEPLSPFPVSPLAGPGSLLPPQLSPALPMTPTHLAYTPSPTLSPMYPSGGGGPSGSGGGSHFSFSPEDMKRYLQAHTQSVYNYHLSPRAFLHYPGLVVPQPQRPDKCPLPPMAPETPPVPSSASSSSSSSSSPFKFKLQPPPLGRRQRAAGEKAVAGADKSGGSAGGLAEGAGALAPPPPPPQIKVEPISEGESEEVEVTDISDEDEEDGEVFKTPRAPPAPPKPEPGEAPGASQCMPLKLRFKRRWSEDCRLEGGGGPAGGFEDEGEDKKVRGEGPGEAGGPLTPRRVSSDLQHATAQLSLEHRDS
# In short: as §1
# ETV3L = molecular target: T7, ETV3L (Homo sapiens, UniProt Q6ZN32 1-361); details: protein: recombinant; tags: N-terminal GST; dsDNA, one strand shown
# T7 sequence: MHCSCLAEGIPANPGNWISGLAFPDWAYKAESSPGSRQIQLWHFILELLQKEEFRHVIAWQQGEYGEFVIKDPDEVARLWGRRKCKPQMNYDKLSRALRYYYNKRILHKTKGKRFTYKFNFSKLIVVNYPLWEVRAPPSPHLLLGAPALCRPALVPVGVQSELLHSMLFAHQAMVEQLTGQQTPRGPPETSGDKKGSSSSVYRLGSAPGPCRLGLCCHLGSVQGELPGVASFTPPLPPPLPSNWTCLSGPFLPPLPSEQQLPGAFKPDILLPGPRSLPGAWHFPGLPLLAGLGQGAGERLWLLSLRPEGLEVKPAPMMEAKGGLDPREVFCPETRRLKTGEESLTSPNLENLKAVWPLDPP
# In short: as §1
# ETS2 = molecular target: T8, ETS2 (Homo sapiens, UniProt P15036 1-469); details: protein: recombinant; tags: N-terminal GST; dsDNA, one strand shown
# T8 sequence: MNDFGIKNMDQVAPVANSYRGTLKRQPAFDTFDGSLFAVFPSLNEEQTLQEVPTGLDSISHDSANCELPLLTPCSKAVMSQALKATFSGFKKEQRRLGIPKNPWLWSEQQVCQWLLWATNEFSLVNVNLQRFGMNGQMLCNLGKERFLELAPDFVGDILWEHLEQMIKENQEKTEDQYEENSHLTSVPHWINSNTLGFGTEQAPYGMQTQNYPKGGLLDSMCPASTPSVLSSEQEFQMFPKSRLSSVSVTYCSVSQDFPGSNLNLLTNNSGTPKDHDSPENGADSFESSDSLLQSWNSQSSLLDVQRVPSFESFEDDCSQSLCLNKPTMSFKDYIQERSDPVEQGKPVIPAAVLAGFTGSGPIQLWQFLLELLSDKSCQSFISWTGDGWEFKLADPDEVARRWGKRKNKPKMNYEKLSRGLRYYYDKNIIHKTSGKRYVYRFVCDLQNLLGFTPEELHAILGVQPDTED
# In short: as §1
# SPDEF = molecular target: T9, SPDEF (Homo sapiens, UniProt O95238 1-335); details: protein: recombinant; tags: N-terminal GST; dsDNA, one strand shown
# T9 sequence: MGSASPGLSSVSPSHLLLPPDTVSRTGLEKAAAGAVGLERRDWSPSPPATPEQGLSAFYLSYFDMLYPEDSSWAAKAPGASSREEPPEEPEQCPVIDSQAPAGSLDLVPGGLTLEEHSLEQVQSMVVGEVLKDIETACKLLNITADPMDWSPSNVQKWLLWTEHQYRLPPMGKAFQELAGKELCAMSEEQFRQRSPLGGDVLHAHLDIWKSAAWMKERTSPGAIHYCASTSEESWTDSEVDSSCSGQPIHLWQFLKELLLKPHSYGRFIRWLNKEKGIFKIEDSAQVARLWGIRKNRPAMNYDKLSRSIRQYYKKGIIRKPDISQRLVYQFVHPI
# In short: as §1
# ETV7 = molecular target: T10, ETV7 (Homo sapiens, UniProt Q9Y603 1-341); details: protein: recombinant; tags: N-terminal GST; dsDNA, one strand shown
# T10 sequence: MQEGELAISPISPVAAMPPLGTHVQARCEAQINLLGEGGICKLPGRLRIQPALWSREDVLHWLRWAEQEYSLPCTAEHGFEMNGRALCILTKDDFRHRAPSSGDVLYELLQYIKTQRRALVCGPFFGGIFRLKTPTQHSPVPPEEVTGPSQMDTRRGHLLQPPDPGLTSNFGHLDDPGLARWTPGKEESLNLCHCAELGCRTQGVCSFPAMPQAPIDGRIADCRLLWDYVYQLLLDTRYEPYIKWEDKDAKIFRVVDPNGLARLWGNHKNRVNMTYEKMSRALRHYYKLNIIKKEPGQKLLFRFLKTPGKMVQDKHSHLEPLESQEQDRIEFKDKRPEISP
# In short: as §1
# ELF5 = molecular target: T11, ELF5 (Homo sapiens, UniProt Q9UKW6-2 1-255); details: protein: recombinant; tags: N-terminal GST; dsDNA, one strand shown
# T11 sequence: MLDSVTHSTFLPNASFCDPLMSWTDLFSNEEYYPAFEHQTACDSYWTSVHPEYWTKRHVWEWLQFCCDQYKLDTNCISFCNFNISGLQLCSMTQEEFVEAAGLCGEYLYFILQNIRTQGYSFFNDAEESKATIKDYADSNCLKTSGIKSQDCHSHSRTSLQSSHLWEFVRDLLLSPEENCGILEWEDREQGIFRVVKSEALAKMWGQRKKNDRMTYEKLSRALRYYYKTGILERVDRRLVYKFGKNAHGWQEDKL
# In short: as §1
# ETV3 = molecular target: T12, ETV3 (Homo sapiens, UniProt P41162-2 1-143); details: protein: recombinant; tags: N-terminal GST; dsDNA, one strand shown
# T12 sequence: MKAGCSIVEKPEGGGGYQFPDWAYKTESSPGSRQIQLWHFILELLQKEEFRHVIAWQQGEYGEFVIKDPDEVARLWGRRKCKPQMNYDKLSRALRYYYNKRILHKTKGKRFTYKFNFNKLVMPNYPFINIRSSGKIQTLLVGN
# In short: as §1
# ETV6 = ETV6 (Homo sapiens, UniProt P41212 1-452); details: protein: recombinant; tags: N-terminal GST; dsDNA, one strand shown
# Chain of ETV6 (P41212 whole entry): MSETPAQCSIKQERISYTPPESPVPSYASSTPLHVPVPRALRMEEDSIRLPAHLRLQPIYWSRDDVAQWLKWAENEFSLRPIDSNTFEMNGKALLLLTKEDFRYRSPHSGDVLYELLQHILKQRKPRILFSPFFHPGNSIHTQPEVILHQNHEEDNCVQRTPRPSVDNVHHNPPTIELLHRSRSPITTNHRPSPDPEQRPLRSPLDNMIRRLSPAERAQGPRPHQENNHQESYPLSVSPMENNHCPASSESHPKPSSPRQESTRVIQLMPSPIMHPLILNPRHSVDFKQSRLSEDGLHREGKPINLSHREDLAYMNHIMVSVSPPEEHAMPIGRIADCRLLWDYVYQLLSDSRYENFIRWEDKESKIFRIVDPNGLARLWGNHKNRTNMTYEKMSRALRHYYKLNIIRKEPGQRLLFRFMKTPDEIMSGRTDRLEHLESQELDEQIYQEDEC
# In short: as §1
sequence,measurement,setting,value
CGCCGA,binding signal,FEV,"1.21 fold enrichment (6-mer frequency, TF over GST control)"
same,binding signal,ETV5,"1.13 fold enrichment (6-mer frequency, TF over GST control)"
same,binding signal,HSF1,"1.2 fold enrichment (6-mer frequency, TF over GST control)"
same,binding signal,SPIC,"1.18 fold enrichment (6-mer frequency, TF over GST control)"
same,binding signal,ELF4,"1.26 fold enrichment (6-mer frequency, TF over GST control)"
same,binding signal,ELK4,"1.28 fold enrichment (6-mer frequency, TF over GST control)"
same,binding signal,ETV2,"1.16 fold enrichment (6-mer frequency, TF over GST control)"
same,binding signal,ELF3,"1.03 fold enrichment (6-mer frequency, TF over GST control)"
same,binding signal,ETV1,"1.15 fold enrichment (6-mer frequency, TF over GST control)"
same,binding signal,ERF,"1.34 fold enrichment (6-mer frequency, TF over GST control)"
same,binding signal,ETV3L,"1.21 fold enrichment (6-mer frequency, TF over GST control)"
same,binding signal,ETS2,"1.22 fold enrichment (6-mer frequency, TF over GST control)"
same,binding signal,SPDEF,"1.15 fold enrichment (6-mer frequency, TF over GST control)"
same,binding signal,ETV7,"1.05 fold enrichment (6-mer frequency, TF over GST control)"
same,binding signal,ELF5,"1.1 fold enrichment (6-mer frequency, TF over GST control)"
same,binding signal,ETV3,"1.16 fold enrichment (6-mer frequency, TF over GST control)"
same,binding signal,ETV6,"1.16 fold enrichment (6-mer frequency, TF over GST control)"
